21 molecules from PubChem BioAssay (NCI) can be followed below.

This is part of a sample that, as a whole, favours compounds with a hit. Of some 79,000 tested, about 15% had one in any assay. Unmarked numbers belong to inactive results. The source made the active and inactive calls. Cut-off read from the data, not from the text of the source: active = growth inhibition above about 70%; inactive = the rest.

Experiment [1] can be described thus: NCI Yeast Anticancer Drug Screen. Data for the rad50 strain (AID 155).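 Note: 0% = growth of vehicle-only cultures of the same strain.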 The note with it: S. cerevisiae rad50 strain growth inhibition; at 50.0 µM; active compounds read high. In outline: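 Yeast carrying a defined DNA repair defect were exposed to test compounds, and growth was compared with vehicle-treated controls to give percent inhibition.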
The nature of experiment [2]: NCI Yeast Anticancer Drug Screen. Data for the mec2-1 strain (AID 157). The note with it: S. cerevisiae mec2-1 strain, at 50.0 µM, active compounds read high. In outline:
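Compounds were applied to mec2-1 yeast cells. Their growth was then compared with that of vehicle-treated cultures to give growth inhibition.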

Experiment [3] is described as follows: NCI Yeast Anticancer Drug Screen. Data for the sgs1 mgt1 strain (AID 161).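 Note: 0% = growth of cultures given vehicle only.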 The note with it: S. cerevisiae sgs1 mgt1 strain, at 50.0 µM, active compounds read high. In outline: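 This yeast growth screen uses a strain with defined DNA-repair lesions; compound-treated growth is compared with vehicle-treated growth.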
A short description of experiment [4]: NCI Yeast Anticancer Drug Screen. Data for the cln2 rad14 strain (AID 165).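 Note: 0% = growth equal to vehicle treated cultures.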 The note with it: S. cerevisiae cln2 rad14 strain, at 50.0 µM, active compounds read high. In outline:
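Strain: cln2 rad14 yeast, altered in cell cycle control and DNA damage repair. Read-out: growth inhibition vs vehicle.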

Experiment [5] can be described thus: NCI Yeast Anticancer Drug Screen. Data for the bub3 strain (AID 167). The note with it: S. cerevisiae bub3 mutant strain, at 50.0 µM, active compounds read high. The procedure, abridged:
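Compounds were applied to a genetically altered yeast strain carrying a cell-cycle control defect. Growth inhibition was scored against vehicle-treated controls.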

Experiment [6] in a line: NCI Yeast Anticancer Drug Screen. Data for the mlh1 rad18 strain (AID 175). The note with it: S. cerevisiae mlh1 rad18 strain growth inhibition; at 50.0 µM; active compounds read high. In outline:
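A repair-deficient yeast strain is exposed to test compound, and growth is scored relative to vehicle-treated controls.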

As for `COC(=O)CC1C(OC)OC23CCC1C2(C)CCC1C3CCC2CC(OC3CCCCO3)CCC21C` (stereo unspecified), the growth inhibition in experiment [1] was 19.1%; in experiment [2] it was 1.15%; in experiment [3], 9.55%; in experiment [4], 12.6%; in experiment [5], 3.2%; in experiment [6] it was 18.3%.
For `CC1OC1C(=O)C1(O)C(C)C(O)C23OC2(C(O)c2c(O)cccc2C3=O)C1O` (stereo unspecified), the growth inhibition in experiment [1] is 6.75%; in experiment [2] it was -21.8%; in experiment [3], 8.65%; in experiment [4] it was -1.1%; in experiment [5] it was -0.7%; in experiment [6], 10.3%.
`CCOc1ccc(NC(=O)COc2ccc(Cl)cc2Cl)cc1`: the growth inhibition in experiment [1] was 14.9%; in experiment [2], 22.3%; in experiment [3], 23.5%; in experiment [4], 18.4%; in experiment [5] it was 26.1%; in experiment [6], 14.9%.
For the molecule `Cc1[nH]nc2c1NC(=O)OC(C)C2` (stereo unspecified), the growth inhibition in experiment [1] is 11.8%; in experiment [2], -2.9%; in experiment [3], 0.9%; in experiment [4] it was -9.85%; in experiment [5], -2.85%; in experiment [6], 2.9%.
Turning to `CC(C)=NN/C=N/S(=O)(=O)c1ccc(C)cc1`, the growth inhibition in experiment [1] was 15.2%; in experiment [2], 6.05%; in experiment [3] it was 10.4%; in experiment [4], 25%; in experiment [5] it was 2.1%; in experiment [6], 4.65%.
On to `COc1ccc(N2C(=O)[C@@H](N=[N+]=[N-])[C@@H]2[C@H]2COC(C)(C)O2)cc1`, for which the growth inhibition in experiment [1] is 1.95%; in experiment [2], -14.3%; in experiment [3] it was 1.3%; in experiment [4], 5%; in experiment [5] it was 3.35%; in experiment [6], 9%.
Consider `CC(/C=N/N(C)C)=N\N(C)C`, for which the growth inhibition in experiment [1] is -3.75%; in experiment [2], 5.3%; in experiment [3] it was -5.65%; in experiment [4], -60.4%; in experiment [5], 32.2%; in experiment [6], -21.4%.
With `CS(=O)(=O)c1ccc(N2CCCCC2)c([N+](=O)[O-])c1`, the growth inhibition is 29.9% in experiment [1]; 6.05% in experiment [2]; 27.6% in experiment [3]; 16.7% in experiment [4]; 10.9% in experiment [5]; -4.9% in experiment [6].
With `C=CCN(CC=C)CCNc1cc(C)nc(/N=C(\N)Nc2ccc(Cl)c(Cl)c2)n1`, the growth inhibition in experiment [1] is 94.7% (active); in experiment [2] it was 94.2% (active); in experiment [3], 96.8% (active); in experiment [4], 87% (active); in experiment [5], 94.7% (active); in experiment [6], 97.9% (active).
Take `CC1C(c2ccccc2)(N(C)C)CS1(=O)=O` (stereo unspecified): the growth inhibition in experiment [1] is -3.15%; in experiment [2], -8.5%; in experiment [3], -6.4%; in experiment [4] it was -74.7%; in experiment [5] it was 12.7%; in experiment [6] it was -8.6%.
Regarding `CCN(CC)c1ccc(-c2ccccc2)cc1`, the growth inhibition in experiment [1] is 28.1%; in experiment [2] it was 5.4%; in experiment [3], -8.45%; in experiment [4], -69.4%; in experiment [5] it was 2.9%; in experiment [6], 8.5%.
On to `N#CCCBr`, for which the growth inhibition in experiment [1] was 23.9%; in experiment [2], 0.15%; in experiment [3], 7.45%; in experiment [4], -22.6%; in experiment [5] it was 15.7%; in experiment [6], 31.1%.
For `COc1ccc(-c2c3c(nc4nc(SC)nc(SC)c24)CCCC3)cc1OC`, the growth inhibition in experiment [1] is 1.15%; in experiment [2], -10.4%; in experiment [3] it was 1.25%; in experiment [4], 1.15%; in experiment [5] it was -2.65%; in experiment [6], 6.8%.
With `COc1ccc(/C=C2\N=C(c3cc(OC)c(OC)c(OC)c3)OC2=O)cc1Br`, the growth inhibition is -6.95% in experiment [1]; -6.7% in experiment [2]; 21.6% in experiment [3]; -0.4% in experiment [4]; 6.2% in experiment [5]; 2.1% in experiment [6].
Turning to `CCOC(=O)/C=C(/C)C#N`, the growth inhibition in experiment [1] was -9.65%; in experiment [2], -3.7%; in experiment [3] it was -11.8%; in experiment [4], 7.4%; in experiment [5] it was 9.55%; in experiment [6] it was 2.9%.
`CC(=O)NC(=O)CC(=O)c1ccccc1`: the growth inhibition in experiment [1] is -2.2%; in experiment [2] it was -12.8%; in experiment [3], -13.4%; in experiment [4] it was 13.9%; in experiment [5], -4.7%; in experiment [6] it was -18.3%.
As to `Nc1nc(N)c2nc(-c3ccc([N+](=O)[O-])cc3)c(Cl)nc2n1`, the growth inhibition in experiment [1] is -8.2%; in experiment [2], -16.3%; in experiment [3], -11.9%; in experiment [4], -44.9%; in experiment [5], -27%; in experiment [6], -28.7%.
`O=c1cc([N+](=O)[O-])c2c([nH]1)CCC2`: the growth inhibition in experiment [1] is -5.3%; in experiment [2], 1.3%; in experiment [3] it was 12.8%; in experiment [4] it was -27.8%; in experiment [5], -6.15%; in experiment [6], -0.5%.
On to `O=C(CC[n+]1ccccc1)NCCCCCCNC(=O)CC[n+]1ccccc1`, for which the growth inhibition in experiment [1] was -17.9%; in experiment [2], -31.9%; in experiment [3] it was -23.5%; in experiment [4] it was 7.5%; in experiment [5], -17.4%; in experiment [6] it was -21.9%.
`O=C1CCCc2[nH]c(=O)ccc21`: the growth inhibition was 13% in experiment [1]; -3.1% in experiment [2]; 0% in experiment [3]; -7.95% in experiment [4]; 0.3% in experiment [5]; 9.9% in experiment [6].
On to `CC(=N\NS(=O)(=O)c1ccc(C)cc1)/C(C)=N/NS(=O)(=O)c1ccc(C)cc1`, for which the growth inhibition in experiment [1] is 25.3%; in experiment [2], -1.9%; in experiment [3], 12.8%; in experiment [4] it was 0.85%; in experiment [5], 0.95%; in experiment [6] it was -8.3%.
